# Like-named read-outs stand apart in the source and are kept apart here.
# Tests used:
# Parameters in all cases: species or system human, MV4-11 + K-562 + COLO205 + SK-N-BE2 + OVCAR-8
# CDC42BPG = details: read-out: apparent Kd, n = 1
# IRAK3 = details: read-out: apparent Kd; compound concentrations:100 nM and 1000 nM (sheet 'Samples'); n = 1
# MAPK14 = details: read-out: apparent Kd, n = 1
# PIK3CA = details: read-out: apparent Kd; compound concentrations:100 nM and 1000 nM (sheet 'Samples'); n = 1
# PIK3CD = details: read-out: apparent Kd; compound concentrations:100 nM and 1000 nM (sheet 'Samples'); n = 1
# PIM1 = details: read-out: apparent Kd; compound concentrations:100 nM and 1000 nM (sheet 'Samples'); n = 1
# STK16 = details: read-out: apparent Kd, n = 1
# CDC42BPA = details: read-out: apparent Kd; compound concentrations: 100 nM and 1000 nM (sheet 'Samples'), CATDS: 4.4382649306469998E-2; n = 1
# CDC42BPB = details: read-out: apparent Kd, n = 1
# CDC7 = details: read-out: apparent Kd; compound concentrations: 100 nM and 1000 nM (sheet 'Samples'), CATDS: 6.9489626335847196E-2; n = 1
# CLK4 = details: read-out: apparent Kd; compound concentrations: 100 nM and 1000 nM (sheet 'Samples'), CATDS: 5.9316803085408598E-2; n = 1
# GSK3A = details: read-out: apparent Kd, n = 1
# GSK3B = details: read-out: apparent Kd, n = 1
# LATS1 = details: read-out: apparent Kd; compound concentrations: 100 nM and 1000 nM (sheet 'Samples'), CATDS: 0.14331063333654301; n = 1
# NQO1 = details: read-out: apparent Kd; compound concentrations: 100 nM and 1000 nM (sheet 'Samples'), CATDS: 4.4968257492060203E-2; n = 1
# PKN1 = details: read-out: apparent Kd, n = 1
# PKN2 = details: read-out: apparent Kd; compound concentrations: 100 nM and 1000 nM (sheet 'Samples'), CATDS: 0.153152330435843; n = 1
# PKN3 = details: read-out: apparent Kd; compound concentrations: 100 nM and 1000 nM (sheet 'Samples'), CATDS: 4.6811653986635102E-2; n = 1
# ROCK1 = details: read-out: apparent Kd, n = 1
# ROCK2 = details: read-out: apparent Kd, n = 1
# RPS6KA5 = details: read-out: apparent Kd; compound concentrations: 100 nM and 1000 nM (sheet 'Samples'), CATDS: 4.9211147170022597E-2; n = 1
# RPS6KB1 = details: read-out: apparent Kd, n = 1
# CAMK4 = details: read-out: apparent Kd, n = 1
# CDK4 = details: read-out: apparent Kd; compound concentrations:100 nM and 1000 nM (sheet 'Samples'); n = 1
# CDKL5 = details: read-out: apparent Kd; compound concentrations:100 nM and 1000 nM (sheet 'Samples'); n = 1
# CLK1 = details: read-out: apparent Kd; compound concentrations:100 nM and 1000 nM (sheet 'Samples'); n = 1
# ICK = details: read-out: apparent Kd; compound concentrations:100 nM and 1000 nM (sheet 'Samples'); n = 1
# MERTK = details: read-out: apparent Kd; compound concentrations:100 nM and 1000 nM (sheet 'Samples'); n = 1
# PRKCA = details: read-out: apparent Kd; compound concentrations:100 nM and 1000 nM (sheet 'Samples'); n = 1
# PRKCB = details: read-out: apparent Kd; compound concentrations: 100 nM and 1000 nM (sheet 'Samples'), CATDS: 6.3755563095046694E-2; n = 1
# PRKCD = details: read-out: apparent Kd; compound concentrations:100 nM and 1000 nM (sheet 'Samples'); n = 1
# PRKCQ = details: read-out: apparent Kd; compound concentrations:100 nM and 1000 nM (sheet 'Samples'); n = 1
# RPS6KA6 = details: read-out: apparent Kd; compound concentrations:100 nM and 1000 nM (sheet 'Samples'); n = 1
# CAMK2B = details: read-out: apparent Kd; compound concentrations: 100 nM and 1000 nM (sheet 'Samples'), CATDS: 0.21240793687588; n = 1
# CAMK2D = details: read-out: apparent Kd; compound concentrations: 100 nM and 1000 nM (sheet 'Samples'), CATDS: 0.22355141461127601; n = 1
# CAMK2G = details: read-out: apparent Kd; compound concentrations: 100 nM and 1000 nM (sheet 'Samples'), CATDS: 0.16282933819825701; n = 1
# MAPK1 = details: read-out: apparent Kd; compound concentrations: 100 nM and 1000 nM (sheet 'Samples'), CATDS: 0.13886491205571; n = 1
# MTHFD1 = details: read-out: apparent Kd; compound concentrations: 100 nM and 1000 nM (sheet 'Samples'), CATDS: 0.112540621038884; n = 1
# PRKX = details: read-out: apparent Kd; compound concentrations: 100 nM and 1000 nM (sheet 'Samples'), CATDS: 0.17762279557226701; n = 1
# HSPE1 = details: read-out: apparent Kd; compound concentrations:100 nM and 1000 nM (sheet 'Samples'); n = 1
# FLT4 = details: read-out: apparent Kd; compound concentrations:100 nM and 1000 nM (sheet 'Samples'); n = 1
# MAP3K1 = details: read-out: apparent Kd; compound concentrations:100 nM and 1000 nM (sheet 'Samples'); n = 1
# MAP4K5 = details: read-out: apparent Kd; compound concentrations:100 nM and 1000 nM (sheet 'Samples'); n = 1
# STK10 = details: read-out: apparent Kd; compound concentrations:100 nM and 1000 nM (sheet 'Samples'); n = 1
# EGFR = details: read-out: apparent Kd; compound concentrations: 100 nM and 1000 nM (sheet 'Samples'), CATDS: 0.39562285113590601; n = 1
# FLT3 = details: read-out: apparent Kd; compound concentrations:100 nM and 1000 nM (sheet 'Samples'); n = 1
# PRKACA = details: read-out: apparent Kd; compound concentrations:100 nM and 1000 nM (sheet 'Samples'); n = 1
# PRKACB = details: read-out: apparent Kd; compound concentrations:100 nM and 1000 nM (sheet 'Samples'); n = 1
# PRKG1 = details: read-out: apparent Kd; compound concentrations:100 nM and 1000 nM (sheet 'Samples'); n = 1
# PRKX;PRKY = details: read-out: apparent Kd; compound concentrations:100 nM and 1000 nM (sheet 'Samples'); n = 1
# [1] = compound concentrations:100 nM and 1000 nM (sheet 'Samples')
structure (smiles),measurement,setting,value
O=C(Nc1n[nH]c2nc(-c3ccccc3)c(Br)cc12)C1CC1 [SB-708998],potency estimated from few doses,CDC42BPG; [1],1880 nM
same,potency estimated from few doses,IRAK3,1410 nM
same,potency estimated from few doses,MAPK14; [1],1640 nM
same,potency estimated from few doses,PIK3CA,245 nM
same,potency estimated from few doses,PIK3CD,187 nM
same,potency estimated from few doses,PIM1,1280 nM
same,potency estimated from few doses,STK16; [1],1890 nM
Nc1nonc1-c1nc2cnccc2n1C1CCCCC1 [SB-734117],potency estimated from few doses,CDC42BPA,2000 nM
same,potency estimated from few doses,"CDC42BPB; compound concentrations: 100 nM and 1000 nM (sheet 'Samples'), CATDS: 5.2868246392704099E-2",1000 nM
same,potency estimated from few doses,CDC7,446 nM
same,potency estimated from few doses,CLK4,693 nM
same,potency estimated from few doses,"GSK3A; compound concentrations: 100 nM and 1000 nM (sheet 'Samples'), CATDS: 0.14981802566128199",91.8 nM
same,potency estimated from few doses,"GSK3B; compound concentrations: 100 nM and 1000 nM (sheet 'Samples'), CATDS: 0.15901528532749901",83.3 nM
same,potency estimated from few doses,LATS1,98.8 nM
same,potency estimated from few doses,NQO1,1880 nM
same,potency estimated from few doses,"PKN1; compound concentrations: 100 nM and 1000 nM (sheet 'Samples'), CATDS: 5.3241919532380499E-2",977 nM
same,potency estimated from few doses,PKN2,88.5 nM
same,potency estimated from few doses,PKN3,1580 nM
same,potency estimated from few doses,"ROCK1; compound concentrations: 100 nM and 1000 nM (sheet 'Samples'), CATDS: 5.1294364781544602E-2",1110 nM
same,potency estimated from few doses,"ROCK2; compound concentrations: 100 nM and 1000 nM (sheet 'Samples'), CATDS: 6.2443237217646497E-2",596 nM
same,potency estimated from few doses,RPS6KA5,1300 nM
same,potency estimated from few doses,"RPS6KB1; compound concentrations: 100 nM and 1000 nM (sheet 'Samples'), CATDS: 0.131217569210515",115 nM
Cl.Cn1cc(C2=C(c3cn(CCCN)c4ccccc34)C(=O)NC2=O)c2ccccc21 [RO0317549-002],potency estimated from few doses,CAMK4; [1],1430 nM
same,potency estimated from few doses,CDK4,1650 nM
same,potency estimated from few doses,CDKL5,2060 nM
same,potency estimated from few doses,CLK1,1850 nM
same,potency estimated from few doses,GSK3A; [1],136 nM
same,potency estimated from few doses,GSK3B; [1],115 nM
same,potency estimated from few doses,ICK,109 nM
same,potency estimated from few doses,MERTK,1370 nM
same,potency estimated from few doses,PRKCA,117 nM
same,potency estimated from few doses,PRKCB,606 nM
same,potency estimated from few doses,PRKCD,93.3 nM
same,potency estimated from few doses,PRKCQ,566 nM
same,potency estimated from few doses,RPS6KA6,44.1 nM
same,potency estimated from few doses,RPS6KB1; [1],1180 nM
N#Cc1cccc(C(=O)NC2CCN(c3ccnc(Nc4ccc(F)cc4)n3)C2)c1 (centres unmarked) [GSK1379708A],potency estimated from few doses,CAMK2B,395 nM
same,potency estimated from few doses,CAMK2D,364 nM
same,potency estimated from few doses,CAMK2G,631 nM
same,potency estimated from few doses,"MAPK14; compound concentrations: 100 nM and 1000 nM (sheet 'Samples'), CATDS: 0.12639229047772599",1100 nM
same,potency estimated from few doses,MAPK1,879 nM
same,potency estimated from few doses,MTHFD1,1500 nM
same,potency estimated from few doses,"STK16; compound concentrations: 100 nM and 1000 nM (sheet 'Samples'), CATDS: 0.103320343146107",1980 nM
CC1=C(C(=O)Nc2cc(Cl)c3[nH]ncc3c2)C(c2ccc(C(F)(F)F)cc2)CC(=O)N1 (centres unmarked) [GSK466317A],potency estimated from few doses,"CDC42BPB; compound concentrations: 100 nM and 1000 nM (sheet 'Samples'), CATDS: 0.18288519935085101",1940 nM
same,potency estimated from few doses,PRKX,2180 nM
same,potency estimated from few doses,"ROCK1; compound concentrations: 100 nM and 1000 nM (sheet 'Samples'), CATDS: 0.39431900573288498",277 nM
same,potency estimated from few doses,"ROCK2; compound concentrations: 100 nM and 1000 nM (sheet 'Samples'), CATDS: 0.422625118244225",246 nM
O=C(Nc1n[nH]c2nc(-c3ccccc3)ccc12)C1CC1 [SB-708999],potency estimated from few doses,CDC42BPG; [1],1760 nM
same,potency estimated from few doses,HSPE1,296 nM
C/C(=C1/SC(NCc2cccs2)=NC1=O)c1ccc2ncccc2c1 [RO4607009-000],potency estimated from few doses,"CAMK4; compound concentrations: 100 nM and 1000 nM (sheet 'Samples'), CATDS: 0.39593568375035498",2260 nM
same,potency estimated from few doses,"CDC42BPG; compound concentrations: 100 nM and 1000 nM (sheet 'Samples'), CATDS: 0.67827085462466996",701 nM
COc1cc2ncn(-c3cc(O[C@@H](C)c4ccccc4Cl)c(C(N)=O)s3)c2cc1OC [GSK237700A],potency estimated from few doses,CDC42BPG; [1],2140 nM
same,potency estimated from few doses,FLT4,1530 nM
same,potency estimated from few doses,MAP3K1,1500 nM
same,potency estimated from few doses,MAP4K5,2080 nM
same,potency estimated from few doses,STK10,1820 nM
CS(=O)(=O)CCNCc1ccc(-c2ccc3ncnc(Nc4ccc(OCc5cccc(C(F)(F)F)c5)cc4)c3c2)o1.Cl [GW567808A],potency estimated from few doses,CDC42BPG; [1],1820 nM
same,potency estimated from few doses,EGFR,995 nM
same,potency estimated from few doses,FLT3,1430 nM
Cl.Cl.NC[C@H](Cc1ccc(C(F)(F)F)cc1)NC(=O)c1cc(Br)c(-c2ccnc3[nH]ccc23)s1.NC[C@H](Cc1ccc(C(F)(F)F)cc1)NC(=O)c1cc(Br)c(-c2ccnc3[nH]ccc23)s1 [GSK1487252A],potency estimated from few doses,CDC42BPB; [1],2460 nM
same,potency estimated from few doses,PKN1; [1],2080 nM
same,potency estimated from few doses,PRKACA,20.5 nM
same,potency estimated from few doses,PRKACB,60.6 nM
same,potency estimated from few doses,PRKG1,30.2 nM
same,potency estimated from few doses,PRKX;PRKY,593 nM
same,potency estimated from few doses,ROCK1; [1],217 nM
same,potency estimated from few doses,ROCK2; [1],180 nM
same,potency estimated from few doses,RPS6KB1; [1],461 nM

# — publication PMC11062922 (Nature Chemical Biology, 2023)
